A number with no mark means an inactive call. Records with an inconclusive call do not appear. Activity calls are given as the source filed them. Calls come from the whole dose curve; as a rule, active = well fitted curve in the direction sought with a large enough effect in the repeat runs; inconclusive = weak or mixed curves; inactive = no such curve, though single readings can be large; an effect the other way counts as inactive or inconclusive.
Assay: qHTS assay to identify small molecule HDAC inhibitors (AID 1259364);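 note: wild-type HCT-116 cells with endogenous class I/II HDAC activity; top concentration of the series differs between compounds; nearly all actives have a fitted effect of over 45% in size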
Conditions: HCT-116 HDAC-Glo I/II luminescence, 2 h; series mostly up to 92.4 µM; activity change, negative = inhibition: at the top concentration
In short: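 HCT-116 wt cells, 1,500/well, overnight attach. Compounds (DMSO) 2 h, 37 °C. HDAC-Glo I/II, 30 min RT. Luminescence.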
For `Nc1cc(Cl)ccc1Cl`, the “activity change, negative = inhibition” value was 0.343%. For `CCCCCCCCCCCCCCn1cc[n+](C)c1`, the Potency was “inactive”. For `CSC(=O)c1c(C(F)F)nc(C(F)(F)F)c(C(=O)SC)c1CC(C)C`, the “activity change, negative = inhibition” value was -5.34%. With `Cc1ccc(C)c2ccccc12` the “activity change, negative = inhibition” value was 1.42%. In the case of `CC(Cc1ccccc1)N(C)Cc1ccco1` (centres undefined), the “activity change, negative = inhibition” value is reported as 2.96% [at 42.5 µM]. With `O=C(CCCCl)c1ccc(F)cc1` the “activity change, negative = inhibition” value was -5.83% [at 42.5 µM]. In the case of `Oc1cccc(Cl)c1Cl`, the “activity change, negative = inhibition” value is reported as 2.46%. With `CCCCC/C=C\C/C=C\C/C=C\C/C=C\CCCC(=O)NCC(=O)O` the “activity change, negative = inhibition” value was 4.87% [at 42.5 µM]. For `O=C(N[C@H]1N=C(c2ccccc2F)c2cccc3c2N(CC3)C1=O)c1cc2ccccc2[nH]1`, the “activity change, negative = inhibition” value was -2.26% [at 42.5 µM]. In the case of `CNC(C)(C)Cc1ccccc1`, the “activity change, negative = inhibition” value is reported as 2.54% [at 42.5 µM]. For `O=[N+]([O-])[O-].[Tl+]`, the “activity change, negative = inhibition” value was -6.66%. For `ClC(Cl)C(Cl)(Cl)Cl`, the “activity change, negative = inhibition” value was -0.795%. In the case of `C[C@@H]1CC2=CC(=O)CC[C@@H]2[C@H]2CC[C@@]3(C)[C@@H](CC[C@]3(C)O)[C@@H]21`, the “activity change, negative = inhibition” value is reported as 0.644% [at 42.5 µM]. Work on `CC(=O)[O-].CC(=O)[O-].CC(=O)[O-].[Sb+3]` yielded an activity change, negative = inhibition of 2.54% [at 3.27 µM]. With `COP(=S)(OC)Oc1nc(Cl)c(Cl)cc1Cl` the “activity change, negative = inhibition” value was 1.36%. For `CC(C)Br`, the “activity change, negative = inhibition” value was 1.01%. For `[O-][Cl+3]([O-])([O-])O`, the “activity change, negative = inhibition” value was -0.501%. In the case of `CC(C)[C@@H](Nc1ccc(C(F)(F)F)cc1Cl)C(=O)OC(C#N)c1cccc(Oc2ccccc2)c1` (some centres undefined), the “activity change, negative = inhibition” value is reported as 10.7%. With `CSSC` the “activity change, negative = inhibition” value was 0.455%. For `CSC1=N[C@@](C)(c2ccccc2)C(=O)N1Nc1ccccc1`, the “activity change, negative = inhibition” value was -0.107%. With `N#CCCl` the “activity change, negative = inhibition” value was 0.537%. With `CCCC[N+]1(C)CCCC1` (tested in a mixture with another compound) the “activity change, negative = inhibition” value was -17.6%. In the case of `COC(=O)/C=C(\C)OP(=O)(OC)OC`, the “activity change, negative = inhibition” value is reported as 0.708%. With `COP(=S)(OC)Oc1ccc([N+](=O)[O-])c(C)c1` the “activity change, negative = inhibition” value was -17.3%. For `CCC[CH2][Sn]([CH2]CCC)([O]C(C)=O)[O]C(C)=O`, the “activity change, negative = inhibition” value was -18.8%. For `CC#C[C@]1(O)CC[C@H]2[C@@H]3C[C@H](C)C4=CC(=O)CC[C@]4(C)[C@H]3CC[C@@]21C`, the “activity change, negative = inhibition” value was -16.5% [at 42.5 µM]. In the case of `CC1CCCC1`, the “activity change, negative = inhibition” value is reported as -0.518%. For `CCCCn1cc[n+](C)c1.[Cl][Fe-]([Cl])([Cl])[Cl]`, the “activity change, negative = inhibition” value was 0.329%. With `Nc1nc(N)c(N)c(N)n1` the “activity change, negative = inhibition” value was -3.73%. For `CCC(C)Nc1c([N+](=O)[O-])cc(C(C)(C)C)cc1[N+](=O)[O-]` (centres undefined), the “activity change, negative = inhibition” value was 0.667%. With `O=C(NC(=O)c1c(F)cccc1F)Nc1ccc(Oc2ccc(C(F)(F)F)cc2Cl)cc1F` the “activity change, negative = inhibition” value was 8.7%. For `CCCCC(CC)COC(=O)OOC(C)(C)C` (centres undefined), the “activity change, negative = inhibition” value was -23%. In the case of `CC1CN1` (centres undefined), the “activity change, negative = inhibition” value is reported as -0.502%. In the case of `O=S(=O)(NS(=O)(=O)C(F)(F)F)C(F)(F)F`, the “activity change, negative = inhibition” value is reported as -12.3%. For `O.O.O.O.O.O.O.O=S(=O)([O-])[O-].[Co+2]`, the “activity change, negative = inhibition” value was 7.82%.

Assay: qHTS assay to identify small molecule HDAC inhibitors - cell viability counter screen (AID 1259365); note: nearly all actives have a fitted effect of over 50% in size; note: potency is the fitted concentration of half-maximal effect
Conditions: HCT-116 viability, CellTiter-Glo ATP luminescence, 2 h; series mostly up to 92.4 µM; activity change, negative = cytotoxicity: at the top concentration
In short: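 HCT-116 wild-type, overnight attachment; 2hr drug exposure, 37C; CellTiter-Glo luminescent ATP readout after 30min RT.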
In the case of `Nc1cc(Cl)ccc1Cl`, the “activity change, negative = cytotoxicity” value is reported as 1.36%. With `O=c1[nH]c(Cl)c(Cl)cc1Cl` the “activity change, negative = cytotoxicity” value was 1.2%. In the case of `CCCCCCCCCCCCCCn1cc[n+](C)c1`, the “activity change, negative = cytotoxicity” value is reported as -21.6%. With `CSC(=O)c1c(C(F)F)nc(C(F)(F)F)c(C(=O)SC)c1CC(C)C` the “activity change, negative = cytotoxicity” value was -5.33%. In the case of `Cc1ccc(C)c2ccccc12`, the “activity change, negative = cytotoxicity” value is reported as -0.183%. For `CC(Cc1ccccc1)N(C)Cc1ccco1` (centres undefined), the “activity change, negative = cytotoxicity” value was -0.405% [at 42.5 µM]. With `O=C(CCCCl)c1ccc(F)cc1` the “activity change, negative = cytotoxicity” value was -3.53% [at 42.5 µM]. In the case of `O=C(NC(=O)c1ccccc1Cl)Nc1ccc(OC(F)(F)F)cc1`, the “activity change, negative = cytotoxicity” value is reported as 0.859%. With `Oc1cccc(Cl)c1Cl` the “activity change, negative = cytotoxicity” value was -0.0008%. In the case of `CCCCC/C=C\C/C=C\C/C=C\C/C=C\CCCC(=O)NCC(=O)O`, the “activity change, negative = cytotoxicity” value is reported as -5.63% [at 42.5 µM]. In the case of `O=C(N[C@H]1N=C(c2ccccc2F)c2cccc3c2N(CC3)C1=O)c1cc2ccccc2[nH]1`, the “activity change, negative = cytotoxicity” value is reported as 0.329% [at 42.5 µM]. In the case of `CNC(C)(C)Cc1ccccc1`, the “activity change, negative = cytotoxicity” value is reported as -0.0374% [at 42.5 µM]. With `O=[N+]([O-])[O-].[Tl+]` the “activity change, negative = cytotoxicity” value was -1.88%. For `ClC(Cl)C(Cl)(Cl)Cl`, the “activity change, negative = cytotoxicity” value was -7.43%. With `C[C@@H]1CC2=CC(=O)CC[C@@H]2[C@H]2CC[C@@]3(C)[C@@H](CC[C@]3(C)O)[C@@H]21` the “activity change, negative = cytotoxicity” value was -0.707% [at 42.5 µM]. For `Brc1ccc(Oc2ccc(Br)cc2Br)c(Br)c1`, the “activity change, negative = cytotoxicity” value was -9.01%. For `CC(=O)[O-].CC(=O)[O-].CC(=O)[O-].[Sb+3]`, the activity change, negative = cytotoxicity was -3.57% [at 3.27 µM]. For `COP(=S)(OC)Oc1nc(Cl)c(Cl)cc1Cl`, the “activity change, negative = cytotoxicity” value was -6.03%. In the case of `CC(C)Br`, the “activity change, negative = cytotoxicity” value is reported as 4.27%. In the case of `[O-][Cl+3]([O-])([O-])O`, the “activity change, negative = cytotoxicity” value is reported as 0.344%. For `CC(C)[C@@H](Nc1ccc(C(F)(F)F)cc1Cl)C(=O)OC(C#N)c1cccc(Oc2ccccc2)c1` (some centres undefined), the “activity change, negative = cytotoxicity” value was -7.2%. In the case of `CSSC`, the “activity change, negative = cytotoxicity” value is reported as -0.256%. In the case of `CSC1=N[C@@](C)(c2ccccc2)C(=O)N1Nc1ccccc1`, the “activity change, negative = cytotoxicity” value is reported as -0.632%. In the case of `N#CCCl`, the “activity change, negative = cytotoxicity” value is reported as -2.09%. For `CCCC[N+]1(C)CCCC1` (tested in a mixture with another compound), the “activity change, negative = cytotoxicity” value was 14.1%. For `Cc1ccc([N+](=O)[O-])[c]2c1[O][Hg]2`, the Potency was 29.8 µM (active). In the case of `COC(=O)/C=C(\C)OP(=O)(OC)OC`, the “activity change, negative = cytotoxicity” value is reported as 0.36%. For `COP(=S)(OC)Oc1ccc([N+](=O)[O-])c(C)c1`, the “activity change, negative = cytotoxicity” value was -8.97%. For `CCC[CH2][Sn]([CH2]CCC)([O]C(C)=O)[O]C(C)=O`, the “activity change, negative = cytotoxicity” value was 16.3%. In the case of `CC#C[C@]1(O)CC[C@H]2[C@@H]3C[C@H](C)C4=CC(=O)CC[C@]4(C)[C@H]3CC[C@@]21C`, the “activity change, negative = cytotoxicity” value is reported as 3.6% [at 42.5 µM]. With `CC1CCCC1` the “activity change, negative = cytotoxicity” value was -6.55%. For `CCCCn1cc[n+](C)c1.[Cl][Fe-]([Cl])([Cl])[Cl]`, the “activity change, negative = cytotoxicity” value was -3.03%. With `Nc1nc(N)c(N)c(N)n1` the “activity change, negative = cytotoxicity” value was 5.21%. With `CCC(C)Nc1c([N+](=O)[O-])cc(C(C)(C)C)cc1[N+](=O)[O-]` (centres undefined) the “activity change, negative = cytotoxicity” value was -9.16%. For `O=C(NC(=O)c1c(F)cccc1F)Nc1ccc(Oc2ccc(C(F)(F)F)cc2Cl)cc1F`, the “activity change, negative = cytotoxicity” value was -12%. For `CCCCC(CC)COC(=O)OOC(C)(C)C` (centres undefined), the “activity change, negative = cytotoxicity” value was 1.33%. In the case of `CC1CN1` (centres undefined), the “activity change, negative = cytotoxicity” value is reported as 3.14%. With `O=S(=O)(NS(=O)(=O)C(F)(F)F)C(F)(F)F` the “activity change, negative = cytotoxicity” value was 1.49%. In the case of `O.O.O.O.O.O.O.O=S(=O)([O-])[O-].[Co+2]`, the “activity change, negative = cytotoxicity” value is reported as -1.89%.

Source: PubChem BioAssay (Tox21)
% is set by controls: 0 for no effect and ±100 for the full control effect.
